A selection: hits, their analogues and other compounds. The true share with any hit is near 15%.
Pf growth 96h = Primary qHTS for delayed death inhibitors of the malarial parasite plastid, 96 hour incubation; Potency, µM (doses to about 28.7 µM), for the others: at the top dose activity change, negative = inhibition, actives largely listed as inhibitors; hit rate 6.9% among 320,000; P. falciparum luciferase reporter growth, 96 h; note: potency is the fitted concentration of half-maximal effect; % is set by controls: 0 for no effect and ±100 for the full control effect
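Plates of compound plus infected erythrocytes (2% hematocrit, 0.05% parasitemia final) incubate 96 hours, 37 C, 5% CO2. Detection reagent added; reduced luminescence from the parasites' luciferase reporter flags inhibition.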
Pf growth 48h = Primary qHTS for delayed death inhibitors of the malarial parasite plastid, 48 hour incubation. hit rate 5.9% among 310,000. P. falciparum luciferase growth in erythrocytes, 48 h. Potency, µM (titrated, usually from 28.7 µM), inactives show at the highest dose activity change, negative = inhibition, hits mostly inhibitors; note: potency is the fitted concentration of half-maximal effect; % is set by controls: 0 for no effect and ±100 for the full control effect
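Firefly luciferase activity from engineered P. falciparum reports growth; inhibitors lower the luminescent signal. Cultures contained 2% hematocrit erythrocytes at 0.1% final parasitemia.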
HCV inh = qHTS Assay for Inhibitors of Hepatitis C Virus (HCV) | hit rate 3.4% among 340,000 | Potency, µM (titrated, usually from 41.8 µM), for inactives: at the top dose activity change, negative = inhibition, most hits filed as inhibitors | Huh7.5.1 HCVcc-Cre infection, luciferase reporter, 44 h; note: potency is the fitted concentration of half-maximal effect; % is set by controls: 0 for no effect and ±100 for the full control effect
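Cells seeded at 1,000/well and cultured 4 h, then compounds added followed by HCVcc-Cre virus (~0.5 moi). After 44 h further culture, luciferase substrate was added, plates held 15 min at room temperature, and luminescence read for 15 sec.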
HCMV antiviral = qHTS Assay for inhibitors of the human cytomegalovirus (HCMV) | AID 1259415, 2018 | hit rate 4.5% among 410,000 | HFF cells, HCMV-luciferase reporter, 72 h; stronger effect = lower value | activity change, negative = inhibition, % at 57.5 µM; in the data active = activity change below about -60%; inconclusive = no clear call, values can overlap the other calls; inactive = above about -39%; note: % is set by controls: 0 for no effect and ±100 for the full control effect
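HFF cells seeded 16 h at 37C, treated with compounds, infected with luciferase-reporter HCMV at MOI 1 PFU/cell; luciferase read at 72 h post infection, normalized to buffer-only and Salinomycin controls.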
SARS PLP yeast = qHTS of Yeast-based Assay for SARS-CoV PLP; Potency, µM (doses to about 32.9 µM), for the others: at the highest dose activity, positive = growth rescue, usual class: activators; hit rate 0.19% among 330,000; S. cerevisiae expressing SARS-CoV PLpro, growth rescue; calls by dose curve; note: potency is the fitted concentration of half-maximal effect; 0% is about no effect; nearly all actives have a fitted effect of over 55% in size
Sm TGR inh = qHTS Assay for the Inhibitors of Schistosoma Mansoni Peroxiredoxins; purified TGR, DTNB reduction, TNB absorbance 405 nm; Schistosoma mansoni thioredoxin glutathione reductase (TGR), Q962Y6; AID 485364, 2010; Potency, µM (highest dose often 114 µM), for inactives: top-dose activity change, negative = inhibition, most hits filed as inhibitors; hit rate 3% among 360,000; note: potency is the fitted concentration of half-maximal effect; % is set by controls: 0 for no effect and ±100 for the full control effect; nearly all actives have a fitted effect of over 60% in size
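Kinetic colorimetric format: TGR-catalysed, NADPH-driven DTNB reduction monitored via TNB absorbance. Enzyme dispensed at 20 nM; compound exposure 15 min at room temperature before reaction start.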
The depositor's hits bear a star; ? = inconclusive; / = no result given; + = active, no number. Unless noted, calls come from the whole dose curve; as a rule, active = well fitted curve in the direction sought with a large enough effect; inconclusive = small, poorly fitted or top-dose-only effect, or another doubt; inactive = no such curve, though single readings can be large; an effect the other way counts as inactive or inconclusive.

SMILES	Pf growth 96h	Pf growth 48h	HCV inh	HCMV antiviral	SARS PLP yeast	Sm TGR inh
COc1ccc(/C=N/NC(=O)c2cccc([N+](=O)[O-])c2)cc1O	4%	-14%	-14%	-28	-1%	/
CCOC(=O)CSc1nc2cc3c(cc2c(=O)n1CCCC(=O)NCCc1ccc(OC)c(OC)c1)OCO3	/	/	/	21	/	5%
CC[n+]1c(-c2ccccc2)csc1Nc1c(C)n(C)n(-c2ccccc2)c1=O	11%	-9%	?	-39	-15%	-5%
CC1CN(C(=S)NC(=O)c2ccc(Cl)cc2)CC(C)O1 (centres undefined)	28%	?	5%	?	9%	-1%
CCOC(=O)c1cc(-c2ccc(C)cc2)n(CC(=O)Nc2ccccc2F)c1C	/	/	/	-82*	/	5%
O=C(NCCCCCCNC(=O)OCc1ccccc1)OCc1ccccc1	/	/	4%	-9	/	/
Oc1cccc(Nc2nc(-c3ccccc3Cl)nc3ccccc23)c1	-11%	?	-19%	?	-4%	3%
Cc1c(C)c2ccc(OC(C)C(=O)N3C[C@H]4C[C@@H](C3)c3cccc(=O)n3C4)c(C)c2oc1=O (some centres undefined)	?	20%	30%	61	4%	-2%
O=C(CSc1nc2ccccc2c(=O)n1-c1ccc(OC(F)F)cc1)NC1CC1	-9%	38%	-5%	-7	-3%	0%
CCc1ccc(CN2CCC(C(=O)Nc3ccc(-n4nc(C)cc4C)cc3)CC2)o1	?	6.6µM*	?	-16	1%	-20%
CCN(c1cccc(C)c1)C1C(=O)c2ccccc2N1C(C)=O (centres undefined)	?	?	3%	28	-2%	22µM*
CN1CC(=O)N(CC(=O)Nc2cccc3ccccc23)C1=O	/	/	5%	49	6%	/
CC(=O)NC(c1cccc(F)c1)c1nc(-c2cc(F)cc(Cl)c2)cs1 (centres undefined)	/	/	/	-1	/	/
CC[C@H](CO)Oc1cc(NCc2cccc(N)c2)c2ncn(C(C)C)c2c1	/	/	/	-21	/	/
O=C(c1ccco1)N(CCCN1CCOCC1)c1nc(-c2ccc(Cl)cc2)cs1	30%	?	11µM*	5	?	-3%
CCc1ccc(NC(=O)CSc2nc3c(sc4ccccc43)c(=O)n2CCN(CC)CC)cc1	/	/	/	-60*	/	7%
O=c1c(O[C@@H]2O[C@H](CO)[C@H](O)[C@H](O)[C@H]2O)c(-c2ccc(O)c(O)c2)oc2cc(O)cc(O)c12	/	/	/	/	/	18%
COc1ccc(NC(=O)CSc2nc(-c3ccco3)nc3cc(=O)[nH]n23)cc1	/	/	/	-1	/	10µM*
c1ccn2cc(-c3ccc4c(c3)OCCO4)nc2c1	26%	425%	-9%	?	-14%	-4%
Cc1cccc2nc(-c3cccnc3)c(Nc3ccccc3)n12	8%	?	-27%	-74*	-9%	-9%
CCCN(c1ccc(OCC)cc1)c1ncnc2nc[nH]c12	9%	-9%	5%	?	0%	2%
O=C(O)C1C2C=CC(O2)C1C(=O)Nc1ccc(S(=O)(=O)N2CCc3ccccc32)cc1 (centres undefined)	-9%	0%	19%	-27	-17%	14µM*
COc1ccc(/C=N/NC(=O)c2ccc(NC(=O)c3cccc([N+](=O)[O-])c3)cc2)c(OC)c1	40%	?	?	-17	2%	1%
CS(=O)(=O)c1oc(-c2ccc(F)cc2)nc1S(=O)(=O)c1ccc(Cl)cc1	/	/	/	-96*	/	0.71µM*
O=C1c2cccc3c(N4CCCCC4)ccc(c23)C(=O)N1CCO	?	13%	?	17	-11%	4%
SMILES	Pf growth 96h	Pf growth 48h	HCV inh	HCMV antiviral	SARS PLP yeast	Sm TGR inh
COc1ccccc1CC(=O)Nc1ccc2c(c1)OC1(CCCC1)O2	/	/	13µM*	16	2%	/
Cc1ccc(NC(=O)Cn2c(=O)c(CNc3ccccc3)cc3cc4c(cc32)OCCO4)cc1	/	/	/	-2	/	-4%
Cc1cc(C)c2cc(CN(CCO)C(=O)Nc3ccc(Cl)cc3)c(=O)[nH]c2c1	?	9.3µM*	-24%	3	-1%	7%
CC(=O)N1CCn2c3ccc(C)cc3c3cccc1c32	50%	60%	?	219	-17%	-1%
Cc1cc(NCc2ccccc2)nc(N2CCOCC2)n1	?	14%	-14%	-2	1%	-2%
COc1ccc(-c2csc(NC(CO)c3nc4ccccc4n3Cc3ccc(C)cc3)n2)cc1 (centres undefined)	/	/	-24%	4	/	/
C=CC(=O)NCCCc1cc(C(C)(C)C)c(O)c(C(C)(C)C)c1	0%	12µM*	?	-96*	-21%	-30%
CCn1c(=N)c(C(=O)NC2CCCCC2)cc2c(=O)n3cc(C)ccc3nc21	/	/	/	8	/	-4%
O=c1[nH]c2ccccc2n1C1CCN(C(c2cc3ccccc3o2)c2nnnn2-c2ccc3c(c2)OCCO3)CC1 (centres undefined)	/	/	/	-99*	/	/
Clc1ccc2nc(-c3cccc(SC4CCCCC4)c3)c(NCc3ccccc3)n2c1	3.7µM*	4.1µM*	-4%	-12	2%	-7%
Cc1c(C(=O)N(Cc2ccncc2)CC2CCCO2)oc2c(F)cccc12 (centres undefined)	10µM*	-28%	2%	-22	3%	-10%
CS(=O)(=O)N(CC(=O)Nc1ccccc1Sc1ccccc1)c1cccc(Br)c1	?	13µM*	?	-1	?	-2%
CC1CCN(c2c(NCC3CCC(C(=O)NCCC4=CCCCC4)CC3)c(=O)c2=O)CC1 (centres undefined)	?	7.4µM*	-3%	-28	-1%	1%
Fc1ccccc1-c1nnc2ccc3ccccc3n12	?	8%	-8%	46	-6%	1%
CCN(C(=O)COC(=O)/C=C/c1cnc2ccccc2n1)c1ccccc1	?	-7%	8%	-89*	-1%	-13%
OCC1=C[C@@H](O)[C@@H]2C=CO[C@@H](O[C@@H]3O[C@H](CO)[C@@H](O)[C@H](O)[C@H]3O)[C@H]12	/	/	51%	11	0%	/
N#Cc1c(NC(=O)CSc2nnc(-c3ccco3)n2-c2ccccc2)sc2c1CCC2	/	23%	-16%	-39	-7%	56µM*
CC1=CC(c2ccccc2)n2nc(NC(=O)CCCC(=O)O)nc2N1 (centres undefined)	29%	16%	10%	16	0%	20µM*
CCN(CC)S(=O)(=O)c1cccc(NC(=O)C2SC(=Nc3ccc(C)cc3C)C(C(=O)NCC3CCCO3)=C2N)c1 (centres undefined)	/	9.3µM*	12%	23	-1%	14%
